High-throughput results from PubChem.
The list is not random: actives were taken first. Their share in the collection is about 7.4%.
ELG1 genotoxic: inducers of genotoxicity in HEK293T ELG1-luciferase cells | AID 504466 | Potency, µM (titrated, usually from 46 µM), hits mostly activators | HEK293T ELG1-luciferase reporter, luminescence, 16 h | 330,000 tested, 1.3% active; further: nearly all actives have a fitted effect of over 60% in size
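Reporter readout depends on ELG1 protein level, which increases with genetic stress. After 16 hr compound exposure at 37 °C, luciferase activity was quantified using ONE-Glo.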
FLuc counter: firefly luciferase modulation, counter-screen for miR-21 project; P08659; purified FLuc, Km substrates, luminescence inhibition; Potency, µM (series often up to 57.5 µM), usual class: inhibitors; 360,000 tested, 6.9% active; further: nearly all actives have a fitted effect of over 55% in size
Target sequence (P08659 whole entry, looked up): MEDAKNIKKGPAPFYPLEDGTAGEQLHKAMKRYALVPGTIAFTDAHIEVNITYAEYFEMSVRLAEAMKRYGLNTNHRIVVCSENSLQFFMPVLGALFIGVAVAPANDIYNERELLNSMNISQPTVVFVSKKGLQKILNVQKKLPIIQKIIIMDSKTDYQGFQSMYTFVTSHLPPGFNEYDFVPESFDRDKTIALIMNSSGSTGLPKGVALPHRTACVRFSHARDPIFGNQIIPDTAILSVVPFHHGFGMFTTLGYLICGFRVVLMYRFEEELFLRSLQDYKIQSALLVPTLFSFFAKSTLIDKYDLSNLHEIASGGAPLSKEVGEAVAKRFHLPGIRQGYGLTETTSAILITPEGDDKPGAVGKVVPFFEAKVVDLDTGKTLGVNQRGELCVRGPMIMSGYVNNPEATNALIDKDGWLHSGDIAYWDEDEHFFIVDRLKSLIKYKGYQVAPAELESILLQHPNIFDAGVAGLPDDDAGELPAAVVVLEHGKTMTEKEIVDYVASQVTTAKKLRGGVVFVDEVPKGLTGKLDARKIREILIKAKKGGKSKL
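Purified P. pyralis luciferase, 10 nM final, with Km-level 10 uM D-luciferin and 10 uM ATP in 50 mM Tris acetate pH 7.5, 10 mM Mg acetate, 0.01% Tween-20, 0.05% BSA; 6-point qHTS titration about 60 µM downward; luminescence read.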
NPC1 promoter act: NPC1 promoter activation; Huh7 NPC1 promoter luciferase reporter, 24 h; Potency, µM (series often up to 9.22 µM), actives largely listed as activators; 320,000 tested, 2.4% active; AID 485313; further: nearly all actives have a fitted effect of over 60% in size
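Luminescence from an NPC1 promoter-driven luciferase reporter in stably transfected Huh7 cells was measured after 24 h compound treatment at 37 °C, followed by 10 min ambient incubation with luciferase detection reagent.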
Rab9 promoter act: activators of Rab9 promoter; Potency, µM (titrated, usually from 9.22 µM), actives largely listed as activators; Huh7 Rab9 promoter-luciferase reporter, luminescence, 24 h; 320,000 tested, 2.8% active; further: nearly all actives have a fitted effect of over 60% in size
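Using Huh7 cells stably transfected with Rab9 promoter–luciferase, compounds were incubated 24 h at 37 °C, 5% CO2; luciferase luminescence was read 10 min after reagent addition.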
SMN2 splice enh: enhancers of SMN2 splice variant expression; AID 1458; Potency, µM (highest dose often 46.1 µM), actives largely listed as activators; 210,000 tested, 2.8% active; HEK293 SMN2-luciferase splicing reporter, luminescence, 30-36 h; further: nearly all actives have a fitted effect of over 55% in size
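qHTS luciferase splicing reporter: luminescence rises when SMN2 exon 7 is included in transfected HEK293 cells. Compound exposure lasted 30-36 h at 37C, with 4.5 mM final sodium butyrate as control, followed by a ONE-Glo read.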
Numbers stand for hits; i = inactive; ? = inconclusive; nt = no result given; [ ] = remark or other dose. The call rests on the fitted dose curve; in most records, active means well fitted curve in the direction sought with a large enough effect; inconclusive means small, poorly fitted or top-dose-only effect, or another doubt; inactive means no such curve, though single readings can be large; an effect the other way counts as inactive or inconclusive.

SMILES	ELG1 genotoxic	FLuc counter	NPC1 promoter act	Rab9 promoter act	SMN2 splice enh
CC(O)CNc1ncnc2cc(-c3ccc(F)cc3)sc12 (stereo not given)	?	11µM	?	?	nt
Cc1nc(NC(=S)NC(=O)c2cccs2)ccc1Br	?	4.8µM	i	i	?
O=C(NNC1CC(=O)N(c2ccccc2)C1=O)c1ccco1 (stereo not given)	i	i	i	i	i
Cc1ccc(C(=O)CC2(O)C(=O)N(Cc3ccccc3Cl)c3ccccc32)o1 (stereo not given)	i	i	i	i	?
Cc1nc2ccc(NC(=O)c3ccc(Cl)c(NC(=O)c4cccs4)c3)cc2s1	i	13µM	i	i	i
COc1cc2ncc(-c3ccccc3)nc2cc1OC	nt	nt	nt	nt	28µM
COCC(=O)N1CCC[C@@]2(CCN(Cc3nccs3)C2)C1	nt	nt	nt	nt	i
CC1=NN(c2nc3ccccc3[nH]2)C(=O)/C1=C/N(C)C	i	2.13µM	1.78µM	1.41µM	nt
Cc1cc(C)n(-c2ccc(C(=O)Nc3nnc(C)s3)cc2)n1	?	13µM	i	?	i
COc1ccc(NC(=O)COc2ccc(Br)cc2)c(OC)c1	i	i	i	i	nt
COc1ccc(N2CCN(CCCNC(=O)c3ccc4nc(N5CCCCC5)sc4c3)CC2)cc1	nt	?	nt	nt	0.79µM
COc1ccc(C(=O)NNC(=O)c2cc3cc(OC)ccc3oc2=O)cc1	i	i	i	i	nt
CN1C(=O)/C(=C\c2ccco2)N=C1c1ccc(Cl)cc1Cl	i	17µM	i	i	nt
O=c1cc(NS(=O)(=O)c2ccccc2)nc(SCc2ccc(Cl)cc2)[nH]1	23.1µM	i	i	i	i
CCOC(=O)c1sc(N2C(=O)c3oc4ccccc4c(=O)c3C2c2ccc(C(C)(C)C)cc2)nc1C (stereo not given)	nt	i	nt	nt	i
O=C1C2C3c4ccccc4C(c4ccccc43)C2C(=O)N1c1nc(-c2ccccc2)cs1 (stereo not given)	i	i	i	i	i
Cc1noc(NS(=O)(=O)c2ccc(N/C=C\C(=O)c3cccc4ccccc34)cc2)c1C	i	13µM	i	i	i
COC(=O)C1=C(C(=O)OC)[C@@H]2Nc3ccccc3[C@@]23C[C@@H](C(=O)OC)N(S(=O)(=O)c2ccc(OC)cc2)C3=N1	nt	nt	nt	nt	i[9.22 µM]
COC(=O)C1CCCCN1C(=O)c1ccc2oc(Cc3ccccc3)nc2c1 (stereo not given)	?	15µM	3.5µM	?	nt
Cc1ccc(-n2c(=O)[nH]c3ncccc3c2=O)cc1	i	i	i	i	nt
COc1cccc2sc3cc(NCCCN4CCOCC4)ccc3c(=O)c12	i	nt	nt	nt	nt
Cc1ccc(CN2CCN(C3CCN(C(=O)c4ccccc4)CC3)C(=O)C2=O)cc1	nt	i	nt	nt	nt
COc1cc(C(=O)Nc2ccc3[nH]c(=O)sc3c2)cc(OC)c1OC	nt	i	nt	nt	?
COc1ccc(-c2cnc3c(-c4ccc(F)cc4)cnn3c2N)cc1	?	0.6µM	0.4µM	0.32µM	nt
Cc1ccc(-c2ccnc(-c3ccc(O)cc3)n2)cc1	?	21.3µM	i	i	i
SMILES	ELG1 genotoxic	FLuc counter	NPC1 promoter act	Rab9 promoter act	SMN2 splice enh
Cc1nc(-c2ccccc2)sc1C(N)=O	i	i	i	i	i
COC(=O)c1c(N)sc(C(=O)NCCc2ccccc2)c1C	0.231µM	0.0953µM	?	?	nt
Cc1c(C(=O)OCC(=O)N2C(C)CCCC2C)oc2ccccc12 (stereo not given)	?	17µM	?	?	nt
Cc1ccc(OCC(=O)O/N=C(\N)c2ccccn2)cc1	?	13µM	4µM	2.5µM	13µM
O=C(c1ccccc1)c1ccc(N2CCOCC2)c(F)c1	?	11µM	3.5µM	3.5µM	?
Cc1cnc(NC(=O)c2cncc(Br)c2)s1	?	8.5µM	2.2µM	1.3µM	nt
COC/C=C/C1=CC2=CC(=O)C(C)(OC(=O)c3ccc(Cl)nc3)C(=O)C2=CO1 (stereo not given)	nt	nt	nt	nt	i
COc1ccc(C)cc1NC(=O)Nc1nnc(N2CCCCC2)s1	nt	i	nt	nt	nt
Cc1ccc(C)c(NC(=O)C(Cc2ccccc2)n2cccc2)c1 (stereo not given)	nt	i	nt	nt	i
COc1cc(O)cc2occ(-c3ccc(O)cc3)c(=O)c12	i	?	i	i	nt
CCN(CC(=O)Nc1ccc(NC(C)=O)cc1)C(=O)/C=C/c1cn(-c2ccccc2)nc1-c1cccs1	i	16.9µM	i	?	nt
CC(=O)n1nc(-c2ccco2)nc1SCc1ccccc1	i	?	i	i	i
COC(=O)c1cccc(NC(=S)NCc2ccc(Cl)cc2)c1	i	i	i	i	i
CN(CC(=O)Nc1cccc(F)c1)C(=O)c1ccc2c(c1)OCCO2	i	?	i	i	nt
CC(C)c1ccc(-c2cc(C(=O)N3N=C(C(F)F)CC3(O)C(F)F)c3ccccc3n2)cc1 (stereo not given)	?	1.5µM	?	?	?
O=C(/C=C/c1cccs1)Nc1ccncc1	i	13.5µM	i	i	i
COc1cccc(-c2nc3ccc(C(=O)N4CCCC(O)C4)cc3o2)c1 (stereo not given)	?	15.1µM	3.98µM	3.55µM	nt
